From ChEMBL document CHEMBL3988442, “University of Dundee, Small-Polar-MMV Screening Library” (2021)
For part of these data: Measured potencies and affinities stand elsewhere.

Columns and labels:
Design in all cases: scale not given: direction of the effect not stated beside the values
[1] = biological target: Protein translocase subunit SecA (Escherichia coli (strain K12)) (UniProt P10408); test: Assay to Identify E. coli SecA ATPase Inhibitors; type: functional; conditions: 30 µM
[2] = biological target: T1, Ubiquitin-activating enzyme e1, putative (Leishmania donovani (strain BPK282A1)) (UniProt E9BSI1); test: Leishmania donovani Ubiquitin Activating Enzyme (LdE1); type: functional; conditions: 30 µM
T1 sequence (whole entry): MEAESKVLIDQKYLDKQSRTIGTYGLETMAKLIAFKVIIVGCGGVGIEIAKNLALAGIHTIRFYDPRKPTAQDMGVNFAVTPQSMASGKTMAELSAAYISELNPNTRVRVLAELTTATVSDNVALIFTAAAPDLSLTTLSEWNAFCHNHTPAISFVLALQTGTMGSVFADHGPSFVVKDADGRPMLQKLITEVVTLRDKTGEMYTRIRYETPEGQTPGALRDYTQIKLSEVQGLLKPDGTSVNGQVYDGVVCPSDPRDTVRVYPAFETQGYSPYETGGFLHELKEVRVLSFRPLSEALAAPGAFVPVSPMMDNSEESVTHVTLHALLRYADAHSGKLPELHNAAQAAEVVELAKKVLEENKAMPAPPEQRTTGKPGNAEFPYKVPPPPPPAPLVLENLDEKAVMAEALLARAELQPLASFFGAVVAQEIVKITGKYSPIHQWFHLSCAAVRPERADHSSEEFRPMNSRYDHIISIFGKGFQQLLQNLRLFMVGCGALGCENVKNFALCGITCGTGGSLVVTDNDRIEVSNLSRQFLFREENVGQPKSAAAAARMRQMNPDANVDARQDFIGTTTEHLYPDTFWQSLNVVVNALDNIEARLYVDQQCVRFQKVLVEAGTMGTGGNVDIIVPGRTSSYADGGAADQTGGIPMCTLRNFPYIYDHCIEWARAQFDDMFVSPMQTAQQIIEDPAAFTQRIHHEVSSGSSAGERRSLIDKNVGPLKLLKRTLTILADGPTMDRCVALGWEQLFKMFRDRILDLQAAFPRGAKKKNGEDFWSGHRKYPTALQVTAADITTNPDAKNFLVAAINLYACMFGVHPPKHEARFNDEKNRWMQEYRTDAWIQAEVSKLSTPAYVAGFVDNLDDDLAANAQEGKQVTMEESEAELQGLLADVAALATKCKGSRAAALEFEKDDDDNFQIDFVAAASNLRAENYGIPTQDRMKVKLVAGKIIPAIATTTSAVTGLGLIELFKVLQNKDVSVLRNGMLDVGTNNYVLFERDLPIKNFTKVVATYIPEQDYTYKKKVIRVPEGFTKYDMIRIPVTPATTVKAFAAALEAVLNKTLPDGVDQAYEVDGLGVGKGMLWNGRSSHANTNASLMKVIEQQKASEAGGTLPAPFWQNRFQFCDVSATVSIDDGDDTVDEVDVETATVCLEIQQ

[3] = biological target: T2, Aspartate--tRNA(Asp/Asn) ligase (Mycobacterium tuberculosis (strain ATCC 25618 / H37Rv)) (UniProt P9WFW3); test: Assay for Asp RNA synthetase-1 from Mycobacterium tuberculosis; type: functional; conditions: 30 µM; also: in the data most compounds retested in dose-response had high values
T2 sequence (whole entry): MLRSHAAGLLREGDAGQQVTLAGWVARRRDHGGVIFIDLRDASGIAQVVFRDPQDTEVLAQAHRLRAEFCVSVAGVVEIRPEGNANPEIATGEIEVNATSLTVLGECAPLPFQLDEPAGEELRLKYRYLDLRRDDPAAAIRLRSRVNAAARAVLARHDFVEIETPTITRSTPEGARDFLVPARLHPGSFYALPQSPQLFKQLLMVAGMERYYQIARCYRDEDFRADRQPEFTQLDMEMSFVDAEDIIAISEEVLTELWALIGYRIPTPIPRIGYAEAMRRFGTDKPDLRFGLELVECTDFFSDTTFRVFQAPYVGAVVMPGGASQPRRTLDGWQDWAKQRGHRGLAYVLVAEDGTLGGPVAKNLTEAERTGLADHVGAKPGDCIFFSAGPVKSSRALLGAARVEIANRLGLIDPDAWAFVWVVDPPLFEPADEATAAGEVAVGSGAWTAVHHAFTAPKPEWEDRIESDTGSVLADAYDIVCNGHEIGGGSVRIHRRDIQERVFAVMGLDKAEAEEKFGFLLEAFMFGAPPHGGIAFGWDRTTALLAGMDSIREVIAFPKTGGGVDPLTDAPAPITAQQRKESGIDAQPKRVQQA

[4] = biological target: AMP-activated protein kinase, AMPK (Homo sapiens) (UniProt P54646+O43741+P54619+Q9UGJ0+Q9Y478+Q13131+Q9UGI9); test: AMP-dependent Kinase enzyme assay. An in vitro enzyme assay that detects ADP turnover that is directly proportional to AMPK activity. This uses naive AMPK that is activated during the assay with MK-8722; type: functional; conditions: 30 µM
[5] = biological target: Sialic acid-binding Ig-like lectin 9 (Homo sapiens) (UniProt Q9Y336); test: Hs-Siglec9 ALPHAscreen SOP 20170721; conditions: 10 µM
Trypanosoma cruzi = test: Trypanosoma cruzi phosphomannomutase and mannose-1-phosphate guanylyltransferase assay; type: functional; conditions: 10 µM
[6] = biological target: T3, Arginase-2, mitochondrial (Homo sapiens) (UniProt P78540); test: in vitro enzyme assay to detect the production of urea directly proportional to the activity of Arginase II; type: functional; conditions: 33.3 µM; also: in the data most compounds retested in dose-response had high values
T3 sequence (whole entry): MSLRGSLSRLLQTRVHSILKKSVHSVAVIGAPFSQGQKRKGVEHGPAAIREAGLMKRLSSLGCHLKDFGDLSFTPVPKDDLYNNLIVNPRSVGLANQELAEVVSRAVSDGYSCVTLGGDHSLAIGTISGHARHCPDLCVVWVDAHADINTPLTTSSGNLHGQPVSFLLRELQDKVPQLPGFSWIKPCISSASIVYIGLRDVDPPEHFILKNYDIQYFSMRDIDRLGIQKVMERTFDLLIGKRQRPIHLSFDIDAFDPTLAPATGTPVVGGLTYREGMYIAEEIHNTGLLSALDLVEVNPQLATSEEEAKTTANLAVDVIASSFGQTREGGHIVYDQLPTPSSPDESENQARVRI

[7] = biological target: T4, Proteasome subunit beta (Trypanosoma cruzi) (UniProt O96673); test: Trypanosoma cruzi proteasome chymotrypsin-like activity (TcProtChymo) assay.; also: in the data most compounds retested in dose-response had high values; type: functional; conditions: 9.37 µM
T4 sequence (whole entry): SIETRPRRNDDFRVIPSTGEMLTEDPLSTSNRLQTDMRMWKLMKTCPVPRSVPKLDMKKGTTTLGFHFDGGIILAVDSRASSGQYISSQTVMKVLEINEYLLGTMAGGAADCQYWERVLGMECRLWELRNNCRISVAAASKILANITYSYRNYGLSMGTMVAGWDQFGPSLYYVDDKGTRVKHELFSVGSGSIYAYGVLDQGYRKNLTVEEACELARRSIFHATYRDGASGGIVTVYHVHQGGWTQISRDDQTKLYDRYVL

Homo sapiens = species: Homo sapiens; test: To identify inhibition of the IFN signalling (Jak-Stat) pathway via expression of an eGFP reporter gene under the control of an IFN-stimulated response element (ISRE) containing MxA promoter.; type: functional; conditions: 30 µM
[8] = biological target: Shiga toxin 2 (Escherichia coli O157:H7) (UniProt P09385+P09386); test: E. coli 0.157:H7 Shiga Toxin SOP - stx2 screening assay; type: functional; conditions: 30 µM
[9] = biological target: T5, Tyrosyl-tRNA synthetase, putative (Trypanosoma cruzi (strain CL Brener)) (UniProt Q4DSP6); test: Trypanosoma cruzi tyrosyl tRNA synthetase (TcYRS) _High Tyrosine SOP; type: functional; conditions: 30 µM; also: in the data most compounds retested in dose-response had high values
T5 sequence (whole entry): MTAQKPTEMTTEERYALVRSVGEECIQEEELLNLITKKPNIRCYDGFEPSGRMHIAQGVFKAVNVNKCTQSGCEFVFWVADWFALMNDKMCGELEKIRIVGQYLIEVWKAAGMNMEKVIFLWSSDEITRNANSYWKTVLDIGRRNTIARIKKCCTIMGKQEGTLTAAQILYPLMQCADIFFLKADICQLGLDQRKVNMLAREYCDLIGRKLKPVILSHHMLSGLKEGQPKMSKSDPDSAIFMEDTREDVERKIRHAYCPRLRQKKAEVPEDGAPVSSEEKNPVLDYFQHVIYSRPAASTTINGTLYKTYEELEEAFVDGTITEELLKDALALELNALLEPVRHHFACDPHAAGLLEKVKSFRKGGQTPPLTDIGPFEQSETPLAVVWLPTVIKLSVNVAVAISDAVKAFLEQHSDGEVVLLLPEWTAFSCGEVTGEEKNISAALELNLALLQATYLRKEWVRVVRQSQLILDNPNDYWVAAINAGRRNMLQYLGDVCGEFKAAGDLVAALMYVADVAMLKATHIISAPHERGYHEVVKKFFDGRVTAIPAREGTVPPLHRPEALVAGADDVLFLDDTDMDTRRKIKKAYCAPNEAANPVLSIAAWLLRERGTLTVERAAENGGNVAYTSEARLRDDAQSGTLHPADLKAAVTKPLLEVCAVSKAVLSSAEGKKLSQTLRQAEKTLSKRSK

[10] = biological target: T5, Tyrosyl-tRNA synthetase, putative (Trypanosoma cruzi (strain CL Brener)); test: Trypanosoma cruzi tyrosyl tRNA synthetase (TcYRS) SOP; type: functional; conditions: 30 µM
[11] = biological target: Chromo domain-containing protein 1 (Saccharomyces cerevisiae (strain ATCC 204508 / S288c) (Baker's yeast)) (UniProt P32657); test: ScCHD-1 Enzyme Inhibition Assay; type: functional; conditions: 30 µM; also: in the data most compounds retested in dose-response had high values
Chromo domain-containing protein 1 (Saccharomyces cerevisiae (strain ATCC 204508 / S288c) (Baker's yeast)), sequence (P32657 whole entry, the tested form may be a part): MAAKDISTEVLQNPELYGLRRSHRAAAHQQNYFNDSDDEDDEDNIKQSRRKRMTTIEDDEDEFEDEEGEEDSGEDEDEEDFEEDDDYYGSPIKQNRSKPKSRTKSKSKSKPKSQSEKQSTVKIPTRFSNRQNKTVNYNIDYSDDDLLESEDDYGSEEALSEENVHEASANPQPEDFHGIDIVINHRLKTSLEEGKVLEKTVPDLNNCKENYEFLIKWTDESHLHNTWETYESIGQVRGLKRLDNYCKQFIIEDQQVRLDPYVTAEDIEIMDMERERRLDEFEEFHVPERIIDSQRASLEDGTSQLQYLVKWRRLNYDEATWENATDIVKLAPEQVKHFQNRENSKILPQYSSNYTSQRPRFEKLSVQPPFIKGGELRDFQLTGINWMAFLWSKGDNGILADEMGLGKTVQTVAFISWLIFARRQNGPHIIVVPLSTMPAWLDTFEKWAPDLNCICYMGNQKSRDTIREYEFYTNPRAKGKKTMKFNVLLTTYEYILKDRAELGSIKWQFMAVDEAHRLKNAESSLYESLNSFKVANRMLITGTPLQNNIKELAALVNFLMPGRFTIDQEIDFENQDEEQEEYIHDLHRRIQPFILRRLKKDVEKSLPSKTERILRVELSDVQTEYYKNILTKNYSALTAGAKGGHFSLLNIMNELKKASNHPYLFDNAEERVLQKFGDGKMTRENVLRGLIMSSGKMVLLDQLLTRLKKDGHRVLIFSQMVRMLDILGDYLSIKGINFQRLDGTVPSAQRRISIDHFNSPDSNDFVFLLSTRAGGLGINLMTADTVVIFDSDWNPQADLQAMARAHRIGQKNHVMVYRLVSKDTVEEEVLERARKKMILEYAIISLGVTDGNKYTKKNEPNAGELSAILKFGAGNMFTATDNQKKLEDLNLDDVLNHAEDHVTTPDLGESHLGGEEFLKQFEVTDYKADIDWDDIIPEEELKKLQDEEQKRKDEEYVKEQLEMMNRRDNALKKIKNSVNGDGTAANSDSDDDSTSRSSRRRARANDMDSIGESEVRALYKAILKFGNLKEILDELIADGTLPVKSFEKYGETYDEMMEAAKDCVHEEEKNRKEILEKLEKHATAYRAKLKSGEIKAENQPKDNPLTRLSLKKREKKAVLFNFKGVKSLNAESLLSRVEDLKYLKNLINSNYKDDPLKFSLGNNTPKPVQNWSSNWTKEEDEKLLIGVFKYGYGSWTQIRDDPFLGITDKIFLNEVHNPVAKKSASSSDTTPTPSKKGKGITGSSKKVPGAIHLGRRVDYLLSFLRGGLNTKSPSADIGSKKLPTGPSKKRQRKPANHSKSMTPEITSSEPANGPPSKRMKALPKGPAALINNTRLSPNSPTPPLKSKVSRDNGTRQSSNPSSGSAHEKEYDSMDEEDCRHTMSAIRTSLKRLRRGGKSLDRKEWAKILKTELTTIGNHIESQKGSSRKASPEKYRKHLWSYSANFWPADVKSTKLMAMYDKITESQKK

Protein translocase subunit SecA (Escherichia coli (strain K12)), sequence (P10408 whole entry): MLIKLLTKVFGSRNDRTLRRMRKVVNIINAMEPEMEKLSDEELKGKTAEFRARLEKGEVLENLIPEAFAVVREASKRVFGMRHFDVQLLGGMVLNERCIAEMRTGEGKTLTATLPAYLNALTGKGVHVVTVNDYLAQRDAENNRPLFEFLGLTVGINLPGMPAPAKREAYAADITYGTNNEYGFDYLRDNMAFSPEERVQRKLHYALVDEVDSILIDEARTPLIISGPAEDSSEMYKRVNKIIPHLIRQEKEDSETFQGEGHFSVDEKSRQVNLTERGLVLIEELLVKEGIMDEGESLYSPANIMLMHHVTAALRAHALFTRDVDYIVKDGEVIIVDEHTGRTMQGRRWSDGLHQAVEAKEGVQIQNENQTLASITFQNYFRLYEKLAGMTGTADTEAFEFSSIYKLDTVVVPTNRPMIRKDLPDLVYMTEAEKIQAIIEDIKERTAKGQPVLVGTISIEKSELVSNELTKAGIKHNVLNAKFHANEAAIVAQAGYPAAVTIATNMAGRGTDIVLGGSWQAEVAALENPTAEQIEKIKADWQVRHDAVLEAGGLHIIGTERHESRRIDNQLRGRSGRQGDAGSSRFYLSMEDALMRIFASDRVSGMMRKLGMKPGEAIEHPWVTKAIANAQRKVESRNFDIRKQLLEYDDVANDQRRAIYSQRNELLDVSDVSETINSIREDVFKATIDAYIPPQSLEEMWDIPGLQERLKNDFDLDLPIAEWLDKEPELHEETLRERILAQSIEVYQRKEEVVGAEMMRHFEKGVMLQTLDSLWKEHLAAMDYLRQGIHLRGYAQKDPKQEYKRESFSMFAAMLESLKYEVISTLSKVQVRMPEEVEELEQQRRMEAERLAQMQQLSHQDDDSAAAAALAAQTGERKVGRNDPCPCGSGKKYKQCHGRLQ
Sialic acid-binding Ig-like lectin 9 (Homo sapiens), sequence (Q9Y336 whole entry): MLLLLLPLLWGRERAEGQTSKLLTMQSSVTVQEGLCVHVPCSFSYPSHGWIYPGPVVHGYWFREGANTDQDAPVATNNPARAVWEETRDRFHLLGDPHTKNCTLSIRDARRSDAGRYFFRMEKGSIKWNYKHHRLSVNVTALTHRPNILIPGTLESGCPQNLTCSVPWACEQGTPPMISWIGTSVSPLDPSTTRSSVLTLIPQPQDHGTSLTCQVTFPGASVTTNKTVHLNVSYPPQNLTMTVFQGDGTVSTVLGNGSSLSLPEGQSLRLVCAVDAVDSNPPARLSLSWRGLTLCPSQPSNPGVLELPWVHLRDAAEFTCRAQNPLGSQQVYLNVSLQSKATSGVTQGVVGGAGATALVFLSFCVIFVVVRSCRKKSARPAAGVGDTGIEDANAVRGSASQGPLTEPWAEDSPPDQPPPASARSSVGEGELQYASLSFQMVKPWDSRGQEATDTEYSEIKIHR

| Structure (SMILES) | Percent Effect [1] [%] | Percent Effect [2] [%] | Percent Effect [3] [%] | Percent Effect [4] [%] | Percent Effect [5] [%] | Percent Effect (Trypanosoma cruzi) [%] | Percent Effect [6] [%] | Percent Effect [7] [%] | Percent Effect (Homo sapiens) [%] | Percent Effect [8] [%] | Percent Effect [9] [%] | Percent Effect [10] [%] | Percent Effect [11] [%] |
| --- | --- | --- | --- | --- | --- | --- | --- | --- | --- | --- | --- | --- | --- |
| O=C1CC2(CCN(Cc3ccccn3)C2)CN1c1cncnc1 (configuration not stated) | -0.821 | 0 | -1.45 | 2.73 | -3.03 | -1.66 | 0.319 | 16.1 | -0.29 | -1.07 | 2.16 | 5.13 | 5.33 |
| CC(C)N1CCc2c(CN(C)Cc3ccco3)cncc2C1 | -2.76 | 0 | -1.51 | 0.165 | 16.7 | -3.86 | -22.8 | 0.171 | -0.596 | -0.895 | 4.17 | -7.5 | -4.61 |
| O=C1CC[C@@H]2[C@@H](CCN2Cc2ccncc2)N1c1ccccc1 | -3.22 | -8 | 0.204 | -13.7 | 8.87 | -2.7 | 0.896 | 11.1 | -5.31 | -8.6 | 5.21 | 7.5 | -2.91 |
| CCOCC(O)CN1CCN(C(=O)Cc2ccc(C)nc2)CC1 (configuration not stated) | -0.896 | 18.4 | -0.811 | 1.93 | 7.02 | -3.38 | 3.83 | 15.9 | 10.3 | 27 | 11.3 | 17.1 | -5.52 |
| CCS(=O)(=O)N[C@@H]1CN(Cc2cc(C)on2)C[C@@H]2CCCO[C@@H]21 | -5.04 | 8.11 | 4.25 | 0.656 | 19 | 1.66 | 4.71 | 6.27 | -3.3 | 1.95 | 6.45 | 18.5 | -4.16 |
| Cc1ccc(CN2CCC3(CC2)C(=O)N(C)c2ccccc23)s1 | -4.09 | 8.11 | 7.84 | -1.34 | 6.95 | -0.781 | 2.08 | 16.8 | 20.4 | -2.26 | 7.92 | 11 | 5.6 |
| COCc1cncc2c1CCN(Cc1ccccn1)C2 | -5.11 | 5.41 | 3.14 | -2.9 | -3.72 | -0.391 | 4.58 | 14.4 | 2.95 | -55.7 | 14.8 | 23.2 | 1.79 |
| COc1ccccc1C1SCC(=O)Nc2n[nH]cc21 (configuration not stated) | -5.34 | 5.26 | 6.47 | 16.6 | -1.26 | -2.63 | 15.4 | 12.6 | -13.4 | 5.55 | 3.19 | 2.6 | -2.61 |
| c1cc(NC2CC3(CCN(Cc4cc[nH]n4)C3)C2)ncn1 (configuration not stated) | -3.9 | -4.05 | -4.78 | 5.87 | 0.0436 | 5.73 | -3.02 | 2.18 | -4.19 | 0.0104 | 2.15 | 3.9 | -8.87 |
